PubChem BioAssay AID485275 (NMMLSC, 2010)
Out of some 330,000 compounds screened, about 1,400 (0.42%) were called active. The sample holds actives, similar compounds and a random draw of the others, so the mix is not that of the screen. A number with no mark means an inactive call.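 Rule for the calls: active = plate passing quality check with inhibition over a set limit, or well fluorescence over plate mean plus 4 SD; inactive = the rest.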

Experiment: antifungal drug efflux pump blockers, triplex strains – S. cerevisiae, Nile Red, multiplex, primary screen (AID 485275);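 note: Nile Red retained in pooled yeast measured as flow cytometry median fluorescence; 0% = buffer negative control and 100% = Enniatin B positive control; higher means more Nile Red kept so more efflux inhibition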
Settings: S. cerevisiae Candida pump triplex, at 10 µM, hits give high values
In the case of `CCN(CC)c1ccc([N+](=O)[O-])c2cccnc12`, the inhibition is reported as 1.08% (active). For `C/C(=N/O)c1ccc2ccc3ccccc3c2c1`, the inhibition was 0.16%. For `CN1CCC(N(C)Cc2cccnc2)CC1`, the inhibition was 0.12%. In the case of `CN(c1ccccc1)c1ccc([N+](=O)[O-])c2nonc12`, the inhibition is reported as -0.18%. In the case of `O=[N+]([O-])c1cnc2ccc3ccccc3c2c1`, the inhibition is reported as 0.41% (active). `c1cc2c(cc1CCNC1CCCCCC1)OCO2` gave an inhibition of 0.08%. With `Cc1ccc(-n2c(-c3ccc([N+](=O)[O-])cc3)nc3ccccc3c2=O)cc1` the inhibition was -0.08%. Work on `CCN1CC2C3CCC(C)(O3)C2C1` (stereo not given) yielded an inhibition of -0.18%. In the case of `COC(=O)C1=C(c2ccc(Cl)c(C(F)(F)F)c2)C[C@@H]2CC[C@H]1N2C(=O)NC1CC1`, the inhibition is reported as -0.03%. `Clc1ccc2nc3c(c(-c4ccccc4)c2c1)CNCC3` showed an inhibition of -0.17%.
